Each structure is given as a SMILES string. Inconclusive results are not listed. Entries that show only a call come without a potency. The source made the active and inactive calls. The call rests on the fitted dose curve; in most records, active means well fitted cell-killing curve with a large enough effect; inconclusive means small, poorly fitted or top-dose-only effect; inactive means no such curve, though single readings can be large or run the other way.
Potency means the concentration at half of the fitted maximal effect.

A short description of the assay: qHTS of pediatric cancer cell lines to identify multiple opportunities for drug repurposing: Primary screen for MG 63 (6-TG R) cells (AID 1347105). Further: nearly all actives have a fitted effect of over 50% in size. Conditions: MG 63 (6-TG R) viability, CellTiter-Glo, 48 h; series mostly up to 46 µM. The text has this: Drug repurposing or repositioning has been offered as a strategy for drug development in oncology programs. This approach has special potential for childhood cancers and other rare or orphan diseases, where the expected return on new drug development has been a disincentive to pharmaceuticals. […] In this project we exploit the poly-pharmacology of drugs to discover new indications via phenotypic screening of a panel of 19 well-characterized cell lines derived from solid tumors seen in children and adolescents. The goal is to identify approved drugs with previously unrecognized anticancer properties that has the potential to reveal new mechanisms and biological processes involved in carcinogenesis or drug resistance. We employed a titration-based paradigm (quantitative high-throughput screening or qHTS), where all compounds were tested at multiple concentrations for their effect on cell viability. Concentration-response curves (CRCs) were derived directly from the primary screen, and both potency and efficacy values were used to identify compounds with robust bioactivity profiles. We screened the NIH Chemical Genomics Center (NCGC) Pharmaceutical Collection (NPC) and Mechanism Interrogation Plate (MIPE) small molecule collections of approved and investigational compounds against these cell lines; and measured metabolically active cells after 48 hours of compound treatment as a proxy for cell viability. […] Assay Submitter: Nathalia J. Martinez, National Center for Advancing Translational Sciences, National Institutes of Health, Rockville, MD, USA; email: natalia.martinez@nih.gov Shen, M et al. Quantitative high-throughput phenotypic screening of pediatric cancer cell lines identifies multiple opportunities for drug repurposing. Oncotarget 2017 Dec 19;9(4):4758-4772. PMID 29435139.
The cells were obtained from University of North Carolina (UNC), Pediatric Preclinical Testing Program (PPT), and Coriell Institute (CI). qHTS cell viability assay: Cells were assayed in growth media at a density of 500-1,000 cells/well. Five microliters of cells were dispensed into 1,536-well, white, solid-bottom, TC-treated plates (Greiner Bio One) using a multidrop dispenser and incubated at 37 degrees C, 5% CO2, under a humidified atmosphere for 5 hours. Twenty-three nanoliters of compounds and controls (neutral control DMSO or positive control bortezomib at final concentration of 2.3 µM) were subsequently transferred by Kalypsys pintool. For primary screens, the MIPE collection was tested at 11-point dilutions (final concentrations range from 0.78 nM to 46 µM) and the NPC collection at 8-point dilutions (final concentrations range from 0.59 nM to 46 µM). Compounds tested in follow-up screens were assayed at 11-point dilutions. Cells were incubated for 48 hours, followed by addition of 3 µL of CellTiter-Glo (Promega). After a 15 min incubation at room temperature, samples were analyzed for luminescence intensity using a ViewLux High-throughput CCD imager equipped with clear filters.
With `COc1cccc2c1C(=O)c1c(O)c3c(c(O)c1C2=O)C[C@@](O)(C(C)=O)C[C@@H]3O[C@H]1C[C@H](N)[C@H](O)[C@H](C)O1`, the Potency was 4.22 µM (active). In the case of `Cc1c(C)n(CCN(C)C)c2ccc(C(=O)OCCN(C)C)cc12`, the Potency entry is “inactive”. For the molecule `CO/N=C1\CN(c2nc3c(cc2F)c(=O)c(C(=O)O)cn3C2CC2)CC1CN` (stereo not given), the Potency entry is “inactive”. `CN1CCC(=C2c3ccccc3Sc3ccccc32)CC1`: the Potency result is “inactive”. For the molecule `NC(CS)C(=O)O` (stereo not given), the Potency result is “inactive”. `CC(=O)OCC(=O)[C@@]1(OC(C)=O)[C@@H](C)C[C@H]2[C@@H]3C[C@H](F)C4=CC(=O)C=C[C@]4(C)[C@@]3(F)[C@@H](O)C[C@@]21C`: the Potency entry is “inactive”. Turning to `NC(=O)CC[C@@H]1NC(=O)[C@H](Cc2ccccc2)NC(=O)[C@H](Cc2ccc(O)cc2)NC(=O)CCSSC[C@@H](C(=O)N2CCC[C@H]2C(=O)N[C@@H](CCCN=C(N)N)C(=O)NCC(N)=O)NC(=O)[C@H](CC(N)=O)NC1=O`, the Potency result was “inactive”. For the molecule `CC(C)(CO)[C@@H](O)C(=O)NCCCO`, the Potency result is “inactive”. Regarding `O=c1ccc2ccccc2o1`, the Potency entry was “inactive”. For the molecule `Cc1ccnc(NS(=O)(=O)c2ccc(N)cc2)n1`, the Potency result was “inactive”. Consider `C[C@H]1C[C@H]2[C@@H]3CCC4=CC(=O)C=C[C@]4(C)[C@@]3(Cl)[C@@H](O)C[C@]2(C)[C@@]1(O)C(=O)CO`, for which the Potency entry is “inactive”. Turning to `CCCN1CCCC[C@H]1C(=O)Nc1c(C)cccc1C`, the Potency result was “inactive”.

In the case of `C[C@]12C=CC(=O)C=C1CC[C@@H]1[C@@H]2[C@@H](O)C[C@@]2(C)[C@H]1CC[C@]2(O)C(=O)CO`, the Potency result was “inactive”. On to `C[C@H](O)C(=O)Nc1c(I)c(C(=O)NC(CO)CO)c(I)c(C(=O)NC(CO)CO)c1I`, for which the Potency result was “inactive”. Regarding `Cc1ccc(O)c2ncccc12`, the Potency was 10.6 µM (active). To `CC(C)N=C(N)/N=C(\N)Nc1ccc(Cl)cc1` belongs “inactive”; to `CC(=O)O[C@]1(C(C)=O)CC[C@H]2[C@@H]3C[C@H](C)C4=CC(=O)CC[C@]4(C)[C@H]3CC[C@@]21C`, “inactive”; to `CC(=O)Oc1ccc2c(c1)CC[C@@H]1[C@@H]2CC[C@]2(C)[C@@H](O)CC[C@@H]12`, “inactive”.

Turning to `OC[C@@H](O)[C@@H](O[C@@H]1O[C@H](CO)[C@H](O)[C@H](O)[C@H]1O)[C@H](O)[C@@H](O)CO`, the Potency result was “inactive”. Turning to `CCCCN1CCCC1C(=O)Nc1c(C)cc(C)cc1C` (stereo not given), the Potency entry is “inactive”. For the molecule `CCCOC(C(=O)OC1CCN(C)CC1)(c1ccccc1)c1ccccc1`, the Potency result is “inactive”. With `CCCCc1nc(Cl)c(CO)n1Cc1ccc(-c2ccccc2-c2nn[nH]n2)cc1`, the Potency entry was “inactive”. For the molecule `CC1=C(C(=O)O)N2C(=O)[C@@H](NC(=O)[C@H](N)c3ccc(O)cc3)[C@H]2SC1`, the Potency result is “inactive”. For the molecule `COc1cc(N)c(Cl)cc1C(=O)NC1CCN(CCCOc2ccc(F)cc2)CC1OC` (stereo not given), the Potency entry was “inactive”.

Turning to `c1ccc(OCc2ccc(CCCN3CCOCC3)cc2)cc1`, the Potency result was “inactive”.

As to `CCOC(=O)/C=C(C)/C=C/C=C(C)/C=C/c1c(C)cc(OC)c(C)c1C`, the Potency result is “inactive”.

As for `COC(=O)[C@@H]1CC2=CC(=O)CC[C@]2(C)[C@@]23O[C@@H]2C[C@@]2(C)[C@@H](CC[C@@]24CCC(=O)O4)[C@H]13`, the Potency result is “inactive”.

In the case of `NC(=O)c1cc[n+](CC2=C(C(=O)[O-])N3C(=O)[C@@H](NC(=O)Cc4cccs4)[C@H]3SC2)cc1`, the Potency result was “inactive”. As for `Oc1ccc(Cl)c2cccnc12`, the Potency entry was “inactive”. `C[C@]12C=CC(=O)C=C1[C@@H](F)C[C@@H]1[C@@H]2[C@@H](O)C[C@@]2(C)[C@H]1CC[C@]2(O)C(=O)CO`: the Potency entry was “inactive”.

Consider `CC(Cc1cccc(C(F)(F)F)c1)NCCOC(=O)c1ccccc1` (stereo not given), for which the Potency result was “inactive”.

For `O=C(Nc1ccc(Cl)c(Cl)c1)C1CC1`, the Potency result was “inactive”. Regarding `O=C(N/N=C/c1ccccc1O)c1ccncc1`, the Potency was 6.68 µM (active). For the molecule `CCCC(=O)O[C@]1(C(=O)CO)CC[C@H]2[C@@H]3CCC4=CC(=O)CC[C@]4(C)[C@H]3[C@@H](O)C[C@@]21C`, the Potency entry is “inactive”.

In the case of `CN(C)CCOc1ccccc1Cc1ccccc1`, the Potency entry is “inactive”. On to `CCN(CCCCOC(=O)c1ccc(OC)c(OC)c1)C(C)Cc1ccc(OC)cc1` (stereo not given), for which the Potency entry was “inactive”. With `Cc1cc(N)c2cc(NC(=O)Nc3ccc4nc(C)cc(N)c4c3)ccc2n1`, the Potency result was “inactive”. Consider `O=C1OC2(c3ccc(O)cc3Oc3cc(O)ccc32)c2ccccc21`, for which the Potency result is “inactive”. As for `N[C@H](Cc1c[nH]c2ccccc12)C(=O)O`, the Potency result is “inactive”. On to `CCC(=O)c1c(O)cc(O)cc1O`, for which the Potency entry was “inactive”.

For the origin of these results see PubChem BioAssay (NCATS).
